dFosB act-1: activators of delta FosB homodimer, primary screen, biochemical, fluorescence polarization, TAMRA-CDK5 oligo, single point; Protein FosB (Mus musculus), P13346; purified delta FosB; percent of positive-control signal above neutral wells; activation, % at 25 µM; actives 0.99% (n = 340,000); AID 493131, 2011;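 active = mean activation above about 17%, with every replicate also reaching it, limit read from the data, passing the limit was not always enough; inconclusive = only one of the two conditions met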
CDK5 inh: inhibitors of human CDK5/p35 kinase, primary screen, biochemical, single concentration | inhibition, % at 10 µM | actives 0.01% (n = 330,000) | Recombinant CDK5/p35, ADP-Glo luminescence, 60 min;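 active = highest replicate inhibition of at least 50% and at least 75% of replicates reaching 50%; inconclusive = only one of the two criteria met; inactive = both criteria failed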;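 also: plate controls were DMSO neutral control for no effect and GW8510 at 10 µM for full effect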
Target sequence (Q00535 whole entry, looked up): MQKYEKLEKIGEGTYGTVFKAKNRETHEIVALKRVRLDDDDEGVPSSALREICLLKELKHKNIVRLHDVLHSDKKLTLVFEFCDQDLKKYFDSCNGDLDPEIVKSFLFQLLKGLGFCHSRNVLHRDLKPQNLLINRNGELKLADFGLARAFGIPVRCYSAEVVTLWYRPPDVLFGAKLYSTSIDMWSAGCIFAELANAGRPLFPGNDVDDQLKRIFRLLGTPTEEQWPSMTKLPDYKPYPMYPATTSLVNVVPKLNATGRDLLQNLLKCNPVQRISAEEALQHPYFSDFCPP
Target sequence (Q15078 whole entry, looked up): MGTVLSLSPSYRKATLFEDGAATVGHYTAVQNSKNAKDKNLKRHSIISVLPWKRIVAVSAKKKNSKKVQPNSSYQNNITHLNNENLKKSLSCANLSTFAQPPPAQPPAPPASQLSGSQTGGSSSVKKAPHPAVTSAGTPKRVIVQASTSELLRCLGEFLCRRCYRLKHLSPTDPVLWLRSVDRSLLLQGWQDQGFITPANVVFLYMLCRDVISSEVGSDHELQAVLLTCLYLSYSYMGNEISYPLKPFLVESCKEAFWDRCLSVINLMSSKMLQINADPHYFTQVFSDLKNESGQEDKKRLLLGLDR
PglD inh: C. jejuni PglD acetyltransferase inhibitors, primary screen, biochemical, DTNB colorimetric, single point; AID 602405, 2012; purified PglD enzyme, DTNB colorimetric CoA detection; actives 0.098% (n = 360,000); UDP-N-acetylbacillosamine N-acetyltransferase PglD (Campylobacter jejuni); inhibition, % at 12.5 µM; in the data active = inhibition above about 16%, passing the limit was not always enough; inconclusive = no clear call, values can overlap the other calls
SIRT5 inh: SIRT5 desuccinylase inhibitors, primary screen, biochemical, fluorescence imaging, single point, set 5 | NAD-dependent protein deacylase sirtuin-5, mitochondrial (Homo sapiens), Q9NXA8 | Purified SirT5, succinyl-peptide AMC, trypsin-coupled fluorescence | inhibition, % at 15 µM | actives 1.1% (n = 330,000) | AID 652115, 2013; in the data active = inhibition above about 15%; inconclusive = no clear call, values can overlap the other calls
PvdQ acylase: P. aeruginosa PvdQ acylase inhibitors, primary screen, biochemical, fluorescence, plate reader and imaging, single point; PvdQ acylase [Pseudomonas aeruginosa LESB58]; inhibition, % at 10 µM; actives 0.063% (n = 340,000); purified PvdQ acylase; in the data active = inhibition above about 30%, passing the limit was not always enough; inconclusive = no clear call, values can overlap the other calls;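 also: 0% = vehicle neutral wells and 100% = reference inhibitor wells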
FGF22 binding: binders of human FGF22 protein, primary screen, FGF22 synaptogenesis inhibitor project, biophysical, thermal shift, single point; recombinant FGF22 thermal shift, SYPRO orange fluorescence; percent of sucrose octasulfate shift, DMSO zero; Fibroblast growth factor 22 (Homo sapiens), Q9HCT0; activity (Tm shift, normalised), % at 9.99 µM; actives 1.5% (n = 340,000);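 active = mean Tm shift, scaled 0 neutral to 100 positive control, at about 1.3% or above, every replicate too, limit read from the data; inconclusive = no clear call, values can overlap the other calls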
dFosB act-2: activators of mouse delta FosB DNA binding, confirmation, biochemical, fluorescence polarization, TAMRA-CDK5 oligo, cherry-picked samples. AID 588690, 2011. purified delta FosB; normalised: neutral wells 0, positive control 100. shares compounds with dFosB act-1. 2,400 tested, under 10 active. activation, % at 24.9 µM;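 active = highest replicate activation at or above 34% and every replicate reaching that threshold; inconclusive = meets only one of the two criteria; inactive = meets neither criterion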;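 also: higher polarization means more probe DNA bound by delta FosB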
Numbers without * were called inactive; ? = inconclusive; / = not tested or not shown. An excerpt weighted towards active compounds, which were near 2.8% of everything screened.

SMILES	dFosB act-1	CDK5 inh	PglD inh	SIRT5 inh	PvdQ acylase	FGF22 binding	dFosB act-2
COc1ccccc1NC(=O)CCS(=O)(=O)c1ccccc1	-3	1	/	/	-14	0	/
Cc1ccc(NC(=O)Cn2nnc(C(=O)NCc3ccccc3)c2N)cc1C	-1	0	-4	-8	-6	/	/
O=C(Nc1ccc2oc(-c3cccnc3)nc2c1)c1ccc2c(c1)OCCO2	33*	-1	/	/	-3	/	2
CC(/C=N/NC(=O)CSc1nc2ccccc2n1C)=C\c1ccco1	-8	-3	/	/	-2	/	/
O=C(COC(=O)/C=C/c1ccc([N+](=O)[O-])cc1)Nc1ccc(F)cc1	19*	-1	-4	-3	-7	0	5
O=C1c2ccc(Br)cc2C(=O)N1c1ccc(Cl)cn1	-7	0	-2	-1	-15	0	/
O=C(CN1C(=O)S/C(=C\c2ccccn2)C1=O)Nc1ccc(F)cc1	48*	-2	2	0	-9	0	1
O=C(Cn1ncc2c([nH]c3ccccc32)c1=O)NCCc1ccccc1	44*	3	-4	-2	12	0	-1
Cc1ccc(C(Sc2ccccc2)C(Cn2cncn2)C(=O)c2ccccc2)cc1 (configuration not stated)	24*	1	2	/	-8	/	0
Cc1cccc(C)c1NC(=O)c1cc2c(=O)c3ccccc3oc2nc1C(F)(F)F	50*	1	6	/	-9	/	-10
COc1ccc(CN(C)C[C@H]2OCCCC[C@@H](C)Oc3ccc(NC(=O)Nc4ccc(OC)cc4)cc3C(=O)N([C@@H](C)CO)C[C@H]2C)cc1	/	/	-1	4	/	0	/
Cn1nnnc1SCC(=O)c1c(N)n(C)c(=O)n(C)c1=O	-1	1	-4	/	-14	/	/
COc1ccc(-c2ccc3c(c2)[C@H]2[C@H](CCN2C(=O)c2ccccc2F)[C@H](CO)N3C)cc1	/	/	-7	/	/	0	/
O=C(CN1C(=O)/C(=C/c2ccc(C(F)(F)F)cc2)Sc2ccccc21)NCCCN1CCOCC1	25*	2	-2	4	3	0	0
O=C(Nc1ccccc1C(=O)NC(Cc1ccccc1)C(=O)NC1CCCCC1)c1ccccc1 (configuration not stated)	21*	1	/	/	-7	/	5
O=C(Nc1ccc([N+](=O)[O-])cc1Br)c1cc2ccccc2nc1Cl	113*	0	6	-4	-18	0	-6
COc1ccc(NC(=O)N(C)C[C@@H]2Oc3c(NS(=O)(=O)c4ccc(F)cc4)cccc3C(=O)N([C@H](C)CO)C[C@@H]2C)cc1	/	/	3	/	/	-1	/
c1ccc(CN2CCOCC2)nc1	-3	1	/	/	-14	0	/
CCOc1ccc(C(C(=O)NCC2CCCO2)N(Cc2cccs2)C(=O)c2snc(C(N)=O)c2N)cc1 (configuration not stated)	21*	-1	-1	25*	-10	0	6
Cc1cc(C)c(C#N)c(SCC(=O)Nc2nnc(-c3ccccc3)s2)n1	39*	2	-3	/	-20	/	0
CCN(CC)CCN(C(=O)c1ccc(S(=O)(=O)N2CCCCC2)cc1)c1nc2cc3c(cc2s1)OCO3	32*	0	/	/	9	/	-1
Cc1cnc(C(=O)OCC(=O)Nc2ccc(C)c(S(=O)(=O)N3CCCCCC3)c2)cn1	-19	-2	3	-1	-15	1	/
COc1ccc(COc2cc(-c3cccc(OC)c3)nc3ccc(NC(=O)c4cccnc4)cc23)cc1	19*	1	-6	/	-6	0	0
COCC(=O)N1CC2(C1)CN(Cc1cccc(Cl)c1)[C@@H](CO)c1[nH]c3cc(OC)ccc3c12	/	/	/	4	/	0	/
O=C(/C=C/c1ccc(OCCCF)cc1)Nc1ccnc(-c2ccncc2)n1	-11	1	/	-1	-4	0	/
COc1ccc(CN(C)C[C@@H]2OCCCC[C@H](C)Oc3ccc(NS(=O)(=O)c4ccc(Cl)cc4)cc3C(=O)N([C@H](C)CO)C[C@@H]2C)cc1	/	/	2	6	/	0	/
NS(=O)(=O)c1cccc(NC(=O)c2cc(=O)c3ccccc3o2)c1	19*	-2	3	-2	-20	0	-2
NC(=S)N/N=C/c1coc2cc(Br)ccc2c1=O	24*	2	/	3	-19	0	0

Compound activity deposited in PubChem BioAssay by Broad Institute.
